Screens deposited in PubChem by National Center for Advancing Translational Sciences (NCATS).
G9a block: inhibitors of human histone lysine methyltransferase G9a; G9a H3K9 monomethylation, AlphaScreen, 2 h; Potency, µM (highest dose often 102 µM), actives largely listed as inhibitors; 350,000 compounds, 8.8% hits; AID 504332; also: nearly all actives have a fitted effect of over 75% in size
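Quantitative HTS format: methyltransferase activity on a biotin-tagged H3K9 peptide is measured by AlphaScreen, using a rabbit anti-monomethyl-H3K9 antibody with streptavidin donor and anti-IgG acceptor beads. Final levels are 20 nM enzyme, 500 nM peptide, 20 uM SAM; 2 h RT.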
BAZ2B inh: inhibitors of human BAZ2B bromodomain; Q9UIF8; AlphaScreen BAZ2B-H3K14Ac peptide displacement; Potency, µM (series often up to 114 µM), usual class: inhibitors; 360,000 compounds, 4.4% hits; also: nearly all actives have a fitted effect of over 60% in size
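AlphaScreen displacement of biotin-H3(5-23)K14Ac peptide (50 nM final) from BAZ2B (50 nM final) in PBS pH 7.4, 0.01% Tween-20; complex preformed 30 min RT, then compounds (top 110 uM) 30 min RT, beads 20 min dark.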
HP1b binding inh: inhibitors of HP1-beta chromodomain binding to methylated histone tails; P83916; AlphaScreen HP1-beta / biotin-H3K9me3 peptide binding; Potency, µM (top dose mostly 114 µM), actives largely listed as inhibitors; 390,000 compounds, 0.56% hits; also: nearly all actives have a fitted effect of over 70% in size
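Compound inhibition of the preformed complex between 50 nM HP1-beta and 50 nM biotinylated H3K9me3 peptide was read by AlphaScreen. Buffer was PBS pH 7.4 with 0.01% Tween-20. Incubations ran 30 min at room temperature, with 10 ug/mL donor/acceptor beads.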
JMJD2A Tudor inh: JMJD2A Tudor domain (human) inhibition | AID 504339 | AlphaScreen JMJD2A-Tudor / H3K4me3 peptide binding | 390,000 compounds, 4.4% hits | Potency, µM (highest dose often 114 µM), actives largely listed as inhibitors; also: nearly all actives have a fitted effect of over 50% in size
Target sequence (O75164 whole entry, looked up, the tested form may be a part): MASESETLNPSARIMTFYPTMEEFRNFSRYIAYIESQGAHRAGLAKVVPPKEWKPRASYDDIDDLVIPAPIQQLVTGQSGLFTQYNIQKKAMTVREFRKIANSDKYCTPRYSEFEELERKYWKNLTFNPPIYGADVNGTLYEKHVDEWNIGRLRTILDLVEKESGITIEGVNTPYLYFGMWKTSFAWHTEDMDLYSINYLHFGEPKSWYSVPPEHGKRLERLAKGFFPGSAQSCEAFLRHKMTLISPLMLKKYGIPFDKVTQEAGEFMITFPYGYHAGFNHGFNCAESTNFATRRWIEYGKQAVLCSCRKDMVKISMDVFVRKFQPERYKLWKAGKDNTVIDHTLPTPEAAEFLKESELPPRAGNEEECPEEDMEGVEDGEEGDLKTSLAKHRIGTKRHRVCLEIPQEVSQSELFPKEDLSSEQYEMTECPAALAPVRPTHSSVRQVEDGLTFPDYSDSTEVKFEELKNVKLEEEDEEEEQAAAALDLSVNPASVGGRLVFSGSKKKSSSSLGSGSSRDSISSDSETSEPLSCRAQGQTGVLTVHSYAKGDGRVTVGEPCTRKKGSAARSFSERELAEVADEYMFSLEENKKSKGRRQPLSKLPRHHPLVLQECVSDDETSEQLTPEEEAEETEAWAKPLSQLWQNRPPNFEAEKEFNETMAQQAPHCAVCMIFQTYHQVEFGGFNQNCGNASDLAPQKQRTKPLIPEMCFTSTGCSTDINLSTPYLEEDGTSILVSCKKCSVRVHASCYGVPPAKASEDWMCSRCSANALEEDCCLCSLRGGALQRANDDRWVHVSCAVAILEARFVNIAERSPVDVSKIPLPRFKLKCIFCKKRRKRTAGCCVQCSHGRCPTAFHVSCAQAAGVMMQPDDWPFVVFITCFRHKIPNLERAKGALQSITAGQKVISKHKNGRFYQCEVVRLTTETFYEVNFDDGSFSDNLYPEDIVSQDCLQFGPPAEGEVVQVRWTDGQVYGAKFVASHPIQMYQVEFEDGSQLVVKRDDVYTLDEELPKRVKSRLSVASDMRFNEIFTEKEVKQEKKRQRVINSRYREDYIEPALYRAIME
Sfp inh: blocks B. subtilis Sfp PPTase activity | Q9F4F7 | Biochemical Sfp PPTase activity, qHTS | Potency, µM, most hits filed as inhibitors | 310,000 compounds, 3.5% hits | AID 1490;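 also: the enzyme is Sfp with the accession as filed and its product quenches rhodamine fluorescence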
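Fluorescence-quenching assay: 15 nM Sfp-PPTase preincubated 15 min at room temperature with compound, then 5 uM rhodamine-CoA and 12.5 uM BHQ-2-labelled YbbR peptide added. Fluorescence (ex 525/em 598 nm) read at start and after 30 min; difference gives rate.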
TDP1 inh: inhibitors of human tyrosyl-DNA phosphodiesterase TDP1; Q9NUW8; recombinant TDP1, AlphaScreen DNA substrate cleavage; Potency, µM (doses to about 130 µM), usual class: inhibitors; 350,000 compounds, 0.28% hits; also: nearly all actives have a fitted effect of over 40% in size
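Here, a 5' biotin and 3' phosphotyrosine-FITC DNA oligonucleotide reports Tdp1 activity: intact substrate bridges AlphaScreen beads, while cleavage leaves a 3' phosphate and drops signal. All incubations at room temperature.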
Numbers stand for hits; [ ] = remark or other dose. A selection: hits, their analogues and other compounds. The true share with any hit is near 12%. Calls follow the shape of the dose curve; as a rule, active = well fitted curve in the direction sought with a large enough effect; inconclusive = small, poorly fitted or top-dose-only effect, or another doubt; inactive = no such curve, though single readings can be large; an effect the other way counts as inactive or inconclusive.

Results for O=C(COC(=O)c1cncc(Br)c1)NCc1ccc(F)cc1 ?
G9a block: inactive; BAZ2B inh: inactive; HP1b binding inh: inactive; JMJD2A Tudor inh: inactive; Sfp inh: inactive; TDP1 inh: inactive

Results for CCOC(=O)c1cc(C(=O)Nc2sc3c(c2C#N)CCCC3)nn1C ?
G9a block: 11µM; BAZ2B inh: inactive; HP1b binding inh: inactive; JMJD2A Tudor inh: inactive; Sfp inh: 35µM; TDP1 inh: inactive

Results for Cc1cc(C)cc(C(=O)NCC(=O)OCC(=O)Nc2cccnc2Cl)c1 ?
G9a block: inactive; BAZ2B inh: inactive; HP1b binding inh: inactive; JMJD2A Tudor inh: 10µM; Sfp inh: inactive; TDP1 inh: inactive

How did O=C(/C=C/c1ccccc1)Nc1cccnc1 do in these assays?
BAZ2B inh: inactive; HP1b binding inh: inactive; JMJD2A Tudor inh: inactive; Sfp inh: inactive

What do the screens show for `COc1ccc2cc(CNc3ccccc3)c(=O)n(CC(=O)Nc3ccc(C)cc3C)c2c1`?
G9a block: inactive; BAZ2B inh: inactive; HP1b binding inh: inactive; JMJD2A Tudor inh: inactive; TDP1 inh: inactive

Results for CN(CCCC1CCCC1)C(=O)c1cc(COc2ccc(F)c(F)c2)on1 ?
G9a block: inactive; BAZ2B inh: inactive; HP1b binding inh: inactive; JMJD2A Tudor inh: inactive; Sfp inh: inactive

Results for COc1ccc(N2CC(C(=O)Nc3ccc(S(=O)(=O)N4CCCCC4)cc3)CC2=O)cc1 (centres undefined) ?
BAZ2B inh: inactive; HP1b binding inh: inactive; JMJD2A Tudor inh: inactive; Sfp inh: inactive; TDP1 inh: inactive

What do the screens show for `Cc1ccccc1NC(=O)CON=C(N)c1ccccc1`?
G9a block: inactive; BAZ2B inh: inactive; HP1b binding inh: inactive; JMJD2A Tudor inh: inactive; TDP1 inh: inactive

What do the screens show for `Cc1cccc([S+](=O)([O-])NC2CCN(C#N)CC2)c1`?
JMJD2A Tudor inh: inactive; TDP1 inh: inactive

How did COC(=O)c1ccccc1NC(=O)NCc1ccc2c(c1)CCN2C(=O)c1ccccc1 do in these assays?
G9a block: inactive; BAZ2B inh: inactive; HP1b binding inh: inactive; JMJD2A Tudor inh: inactive; TDP1 inh: inactive

What do the screens show for `COc1ccc(CCNC(=O)CC2SC(=NCc3ccccc3)NC2=O)cc1` (centres undefined)?
G9a block: inconclusive; BAZ2B inh: inactive; HP1b binding inh: inactive; JMJD2A Tudor inh: inactive; Sfp inh: inactive; TDP1 inh: inactive

Results for Cc1cc(C)cc(OCC(=O)OCC(=O)N(CC(C)C)c2c(N)n(Cc3ccccc3)c(=O)[nH]c2=O)c1 ?
G9a block: 50µM; BAZ2B inh: inactive; HP1b binding inh: inactive; JMJD2A Tudor inh: inactive; TDP1 inh: inactive[0.505 µM]

How did CC1Oc2ccccc2OC1(O)c1ccccn1 (centres undefined) do in these assays?
G9a block: 20µM; BAZ2B inh: inactive; HP1b binding inh: inactive; JMJD2A Tudor inh: 50.1µM; Sfp inh: inactive; TDP1 inh: inactive

How did O=C(CSc1cn[nH]n1)Nc1ccc(O)c(C(=O)O)c1 do in these assays?
G9a block: 13µM; BAZ2B inh: inactive; HP1b binding inh: inactive; JMJD2A Tudor inh: inactive; Sfp inh: inactive

What do the screens show for `Cc1nnc2n(c1=O)N=C(c1ccc(Cl)cc1)CS2`?
G9a block: 70.8µM; BAZ2B inh: inactive; HP1b binding inh: inactive; JMJD2A Tudor inh: inactive; Sfp inh: inconclusive; TDP1 inh: inactive

Results for Cc1cc(C)c2cc(C#N)c(N3CCCN(C(=S)NCCCN(C)C)CC3)nc2c1 ?
G9a block: inactive; BAZ2B inh: inactive; HP1b binding inh: inactive; JMJD2A Tudor inh: inactive; Sfp inh: inactive

How did CC(=O)Nc1ccc(S(=O)(=O)/N=C2/NC(=O)/C(=C\c3ccco3)S2)cc1 do in these assays?
G9a block: 22µM; BAZ2B inh: inconclusive; HP1b binding inh: inactive; JMJD2A Tudor inh: inactive[11.4 µM]; Sfp inh: inactive; TDP1 inh: inconclusive

How did Cc1cc(C)nc(SC/C=C/c2ccccc2)n1 do in these assays?
BAZ2B inh: inactive; HP1b binding inh: inactive; JMJD2A Tudor inh: inactive; Sfp inh: 89µM

What do the screens show for `COc1ccccc1CNC(=O)CCn1c(=O)c2ccccc2n(CC(=O)Nc2ccc(C)cc2Cl)c1=O`?
G9a block: inactive; BAZ2B inh: inactive; HP1b binding inh: inactive; JMJD2A Tudor inh: inactive; TDP1 inh: inactive

Results for CC1(C)CC(=O)C2=C(C1)NC(SCC(=O)Nc1ccccc1)=C(C#N)C2c1ccco1 (centres undefined) ?
G9a block: inactive[12.7 µM]; BAZ2B inh: inactive; HP1b binding inh: inactive; JMJD2A Tudor inh: inactive; Sfp inh: inactive; TDP1 inh: inactive

What do the screens show for `O=C(Nc1nc(-c2ccco2)c(-c2ccco2)s1)c1c(F)cccc1Cl`?
G9a block: inconclusive; BAZ2B inh: 40µM; HP1b binding inh: inconclusive; JMJD2A Tudor inh: 50µM; TDP1 inh: inactive

What do the screens show for `Cc1ccccc1N1CCN(Cc2cccc(C(=O)O)c2)CC1`?
G9a block: inactive; BAZ2B inh: inactive; HP1b binding inh: inactive; JMJD2A Tudor inh: inactive; Sfp inh: inactive; TDP1 inh: inactive

Results for CN1CCc2c(cc(O)c(O)c2Cl)C(c2cccc(Cl)c2)C1 (centres undefined) ?
G9a block: 8.9µM; TDP1 inh: inactive

How did O=C(NNC(=O)c1ccccc1Br)c1ccc2nc[nH]c2c1 do in these assays?
BAZ2B inh: 50.1µM; HP1b binding inh: inactive; JMJD2A Tudor inh: inconclusive; Sfp inh: inactive; TDP1 inh: 11.2µM

Results for c1cc(C2CCN(Cc3nc(-c4ccc5c(c4)OCO5)no3)CC2)ccn1 ?
G9a block: 3.5µM; BAZ2B inh: 56µM; HP1b binding inh: inactive; JMJD2A Tudor inh: 79µM; Sfp inh: inactive; TDP1 inh: inactive

How did O=C(Cc1ccccc1)Nc1ccc(N2CCOCC2)cc1 do in these assays?
G9a block: inactive; BAZ2B inh: inactive; HP1b binding inh: inactive; JMJD2A Tudor inh: inactive; Sfp inh: inactive; TDP1 inh: inactive

How did CCN(CC(=O)Nc1ccc2c(c1)OCCO2)Cc1cc(=O)n2ccsc2n1 do in these assays?
G9a block: inactive; BAZ2B inh: inactive; HP1b binding inh: inactive; JMJD2A Tudor inh: inactive; Sfp inh: inactive; TDP1 inh: inactive

What do the screens show for `COC(=O)CSc1nc2[nH]ncc2c(=O)[nH]1`?
G9a block: inactive; BAZ2B inh: inactive; HP1b binding inh: inactive; JMJD2A Tudor inh: inactive; Sfp inh: inactive; TDP1 inh: inactive

How did O=C(N/N=C/c1oc(O)c2ccccc12)c1ccccc1 do in these assays?
G9a block: 11µM; BAZ2B inh: inactive; HP1b binding inh: inactive; JMJD2A Tudor inh: inactive; Sfp inh: inactive; TDP1 inh: inactive

What do the screens show for `COc1ccc(N2Cc3cccc(C(=O)Nc4cccc(F)c4)c3C2=O)cc1`?
G9a block: inactive; HP1b binding inh: inactive; JMJD2A Tudor inh: 20µM; TDP1 inh: inconclusive

Results for O=C(CNc1ccccc1)c1ccc([N+](=O)[O-])cc1 ?
G9a block: 4.5µM; BAZ2B inh: inconclusive; HP1b binding inh: inactive; JMJD2A Tudor inh: inactive; Sfp inh: 50µM; TDP1 inh: inactive
